PubChem BioAssay (EPA / NIEHS)
The source made the active and inactive calls. How the source made its calls: active means hit-call score of the fitted dose curve at least 0.9, where 1 is the maximum; inactive means score below 0.9.

Columns and labels:
[1] = APR_HepG2_CellLoss_72hr: Apredica 72-hour HepG2 Assay for Cell Loss (AID 2282915); conditions: high-content imaging
Procedure, shortened: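 HepG2 cells were exposed for 72 hr to compounds at 0.39–200 uM (ten concentrations, duplicate) in 0.5% v/v final DMSO. Nuclei were stained with Hoechst 33342 after 3.7% formaldehyde fixation, imaged at 20x, and counted; fits bidirectional versus DMSO.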

[2] = APR_HepG2_P-H2AX_72hr: Apredica 72-hour HepG2 Assay for H2AX Phosphorylation (AID 2282916); conditions: imaging, actives raise or lower the signal;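 further: phospho-histone H2A.x immunostain intensity per cell marking DNA damage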
Procedure, shortened: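 Human hepatoma HepG2 cells are dosed across ten concentrations (0.39 to 200 uM, 0.5% v/v DMSO) and incubated 72 hr. Phospho-histone H2A.x is then detected by antibody staining alongside c-Jun and Hoechst, and quantified by automated fluorescence imaging.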

[3] = APR_HepG2_MitoMembPot_72hr: Apredica 72-hour HepG2 Assay for Mitochondrial Membrane Potential (AID 2282917); conditions: imaging, actives raise or lower the signal
Procedure, shortened: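 HepG2 cells exposed 72 h to compounds at 0.39–200 uM (0.5% v/v DMSO, duplicates); MitoTracker Red CMXRos 250 nM loaded 30 min before 3.7% formaldehyde fixation, imaged by HCS fluorescence. Bidirectional fit versus DMSO.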

[4] = APR_HepG2_MitoticArrest_72hr: Apredica 72-hour HepG2 Assay for Mitotic Arrest (AID 2282918); conditions: high-content imaging, actives raise or lower the signal
Procedure, shortened: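 High-content imaging of fixed human HepG2 cells after 72 h compound exposure (0.39–200 uM, duplicates, 0.5% DMSO); mitotic arrest scored from phospho-histone H3 and nuclear Hoechst staining relative to DMSO.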

[5] = APR_HepG2_MicrotubuleCSK_72hr: Apredica 72-hour HepG2 Assay for Microtubule CSK Stabilty (AID 2282919); conditions: HepG2 microtubule cytoskeleton, high-content imaging, actives raise or lower the signal
Procedure, shortened: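 Ten-point dosing (0.39–200 uM, 0.5% DMSO) of HepG2 for 72 hr, with taxol as the cytoskeletal positive control. The cells were formaldehyde-fixed and then stained with alpha-tubulin/Cy5 and Hoechst. Imaging at 20x used a −2 um Z offset for tubulin.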

[6] = APR_HepG2_P-H2AX_24hr: Apredica 24-hour HepG2 Assay for H2AX Phosphorylation (AID 2282920); conditions: high-content imaging, actives raise or lower the signal
Procedure, shortened: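 High-content imaging of phospho-histone H2A.x immunofluorescence, nuclei counterstained with Hoechst 33342, in fixed HepG2 cells. Compounds ran 0.39–200 uM in duplicate for 24 h, final DMSO 0.5%. Signal change fitted both directions against DMSO.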

[7] = APR_HepG2_StressKinase_72hr: Apredica 72-hour HepG2 Assay for Stress Kinase (AID 2282921); conditions: HepG2 stress kinase (phospho-c-Jun) imaging, actives raise or lower the signal
Procedure, shortened: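 After a 72 h compound treatment spanning 0.39 to 200 uM, formaldehyde-fixed cells are labelled for phosphorylated c-Jun and nuclei, imaged by automated fluorescence microscopy, and activity is fitted in both directions relative to DMSO controls.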

[8] = APR_HepG2_StressKinase_24hr: Apredica 24-hour HepG2 Assay for Stress Kinase (AID 2282922); conditions: HepG2 stress kinase (phospho-c-Jun) imaging, actives raise or lower the signal
Procedure, shortened: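 After 24 hr compound treatment (up to 200 uM, final DMSO 0.5% v/v), HepG2 cells are fixed and multiplex-labeled; phospho-c-Jun intensity is captured by high-content fluorescence imaging and analyzed relative to DMSO.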

[9] = APR_HepG2_p53Act_72hr: Apredica 72-hour HepG2 Assay for p53 Activation (AID 2282923); conditions: high-content imaging, actives raise or lower the signal;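 further: average cellular p53 protein immunofluorescence intensity in HepG2 cells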
Procedure, shortened: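 Imaging-based endpoint: after 72 hr compound exposure (up to 200 uM, 0.5% DMSO), fixed and permeabilized monolayers were labelled with anti-p53 antibody and imaged; signal change in either direction was fitted relative to DMSO controls.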

[10] = APR_HepG2_MitoMass_72hr: Apredica 72-hour HepG2 Assay for Mitochondrial Mass (AID 2282924); conditions: high-content imaging, actives raise or lower the signal;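 further: MitoTracker Red CMXRos stain intensity per cell imaged as mitochondrial mass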
Procedure, shortened: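 Steps: treat HepG2 72 hr (0.39–200 uM, duplicate wells); load MitoTracker Red CMXRos, 250 nM, 30 min; fix with 3.7% formaldehyde, permeabilise with 0.5% Triton X-100; capture images, nuclei via Hoechst 33342; fit bidirectionally against DMSO.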

[11] = APR_HepG2_NuclearSize_72hr: Apredica 72-hour HepG2 Assay for Nuclear Size (AID 2282925); conditions: high-content imaging, actives raise or lower the signal
Procedure, shortened: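 Compounds (0.39–200 uM, final DMSO 0.5%) were applied to HepG2 for 72 hr. Cells were then formaldehyde-fixed, permeabilized and labelled with Hoechst 33342. Nuclear diameter was quantified from six images per well.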

[12] = ATG_CRE_CIS: Attagene CIS-FACTORIAL HepG2 Assay for human cAMP Responsive Element (CRE) binding protein 3 (AID 2282926); conditions: HepG2 CRE cis-reporter, Attagene multiplexed mRNA; actives raise or lower the signal
Procedure, shortened: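 Endogenous transcription factor activity read via CRE-regulated reporter transcripts in transfected HepG2 cells. After 24 h exposure, RNA was reverse-transcribed, amplified, fluorescently labelled and sized by capillary electrophoresis; gain or loss fitted against DMSO.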

[13] = target: CCAAT/enhancer-binding protein beta (Homo sapiens) (UniProt P17676); assay: ATG_C_EBP_CIS: Attagene CIS-FACTORIAL HepG2 Assay for human CCAAT/Enhancer Binding Protein (C/EBP) beta (AID 2282927); conditions: HepG2 Attagene cis-factorial transcription factor reporter; actives raise or lower the signal
Sequence of CCAAT/enhancer-binding protein beta (Homo sapiens) (P17676 whole entry, looked up): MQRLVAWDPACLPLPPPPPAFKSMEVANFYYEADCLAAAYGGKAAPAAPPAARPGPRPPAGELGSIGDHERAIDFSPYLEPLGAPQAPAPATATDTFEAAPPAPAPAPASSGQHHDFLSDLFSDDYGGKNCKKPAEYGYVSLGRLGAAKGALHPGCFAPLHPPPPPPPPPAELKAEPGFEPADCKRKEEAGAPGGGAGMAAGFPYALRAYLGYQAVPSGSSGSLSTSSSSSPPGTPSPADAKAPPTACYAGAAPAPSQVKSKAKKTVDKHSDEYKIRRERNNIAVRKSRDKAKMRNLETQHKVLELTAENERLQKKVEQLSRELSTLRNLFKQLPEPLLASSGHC
Procedure, shortened: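 Following a 24 h incubation with test chemical, transfected HepG2 cells yielded RNA whose reporter transcripts were quantified by RT-PCR and fluorescent capillary electrophoresis, with DMSO serving as baseline for bidirectional fitting.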

[14] = ATG_CMV_CIS: Attagene CIS-FACTORIAL HepG2 Assay for human CMV (Internal Marker) (AID 2282928); conditions: HepG2 CMV promoter reporter, transcription factor profiling; actives raise or lower the signal;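 further: endpoint acts as a background internal control marker rather than a target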
Procedure, shortened: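 Reporter transcripts from transfected HepG2 cells are isolated after 24 h of chemical dosing, reverse-transcribed and amplified. Fragments labeled with 6-FAM are cut with HpaI and quantified by capillary electrophoresis; DMSO defines baseline.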

[15] = ATG_DR4_LXR_CIS: Attagene CIS-FACTORIAL HepG2 Assay for human Liver X Receptor (LXR), DR4 submotif (AID 2282929); conditions: HepG2 Attagene DR4 cis-reporter, mRNA transcription; actives raise or lower the signal
Procedure, shortened: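 Fluorescence intensity of labelled reporter cDNA fragments, separated by capillary electrophoresis, gives the signal. HepG2 cells bearing cis-regulated reporter constructs were treated 24 h; activity fitted bidirectionally relative to DMSO negative control.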

[16] = target: Aryl hydrocarbon receptor (Homo sapiens) (UniProt P35869); assay: ATG_Ahr_CIS: Attagene CIS-FACTORIAL HepG2 Assay for human Aryl Hydrocarbon Receptor (Ahr) (AID 2282930); conditions: HepG2 AhR cis-factorial reporter transcription; actives raise or lower the signal
Sequence of Aryl hydrocarbon receptor (Homo sapiens) (P35869 whole entry, looked up): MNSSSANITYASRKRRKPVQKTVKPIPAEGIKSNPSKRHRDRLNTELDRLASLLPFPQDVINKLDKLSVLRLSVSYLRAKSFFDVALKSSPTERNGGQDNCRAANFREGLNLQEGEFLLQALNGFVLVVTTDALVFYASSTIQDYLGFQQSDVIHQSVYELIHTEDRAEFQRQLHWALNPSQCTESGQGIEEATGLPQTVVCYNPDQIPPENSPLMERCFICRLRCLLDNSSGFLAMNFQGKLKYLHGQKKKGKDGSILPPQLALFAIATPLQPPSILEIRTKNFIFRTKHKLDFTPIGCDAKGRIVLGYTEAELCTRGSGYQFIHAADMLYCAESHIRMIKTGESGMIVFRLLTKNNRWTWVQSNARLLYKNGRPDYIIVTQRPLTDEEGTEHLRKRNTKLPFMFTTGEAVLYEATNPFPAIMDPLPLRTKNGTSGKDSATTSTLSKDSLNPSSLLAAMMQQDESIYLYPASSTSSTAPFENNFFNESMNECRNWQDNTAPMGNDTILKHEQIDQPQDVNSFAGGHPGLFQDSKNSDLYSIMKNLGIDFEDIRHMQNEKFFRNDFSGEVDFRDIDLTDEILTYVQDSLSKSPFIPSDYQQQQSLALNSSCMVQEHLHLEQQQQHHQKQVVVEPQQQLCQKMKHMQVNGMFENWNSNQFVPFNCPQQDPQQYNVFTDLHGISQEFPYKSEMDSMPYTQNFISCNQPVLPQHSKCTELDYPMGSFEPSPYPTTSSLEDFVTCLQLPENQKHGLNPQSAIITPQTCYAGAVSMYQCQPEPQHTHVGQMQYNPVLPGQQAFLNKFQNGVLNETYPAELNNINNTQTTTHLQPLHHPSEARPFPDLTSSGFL
Procedure, shortened: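 Values derive from bidirectional fitting against DMSO negative control. Underlying signal: cis-element reporter mRNA in transiently transfected HepG2, harvested 24 h post-dose and measured by RT-PCR plus capillary electrophoresis.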

[17] = ATG_AP_1_CIS: Attagene CIS-FACTORIAL HepG2 Assay for human Activator Protein 1 (AP-1) (AID 2282931); conditions: HepG2 Attagene cis-factorial AP-1 reporter mRNA; actives raise or lower the signal
Procedure, shortened: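 Multiplexed HepG2 reporter assay, 24 h dosing. mRNA induction detected by RT-PCR plus capillary electrophoresis. Activity fitted in both directions against DMSO.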

[18] = ATG_AP_2_CIS: Attagene CIS-FACTORIAL HepG2 Assay for human Activator Protein 2 (AP-2) (AID 2282932); conditions: HepG2 AP-2 cis-reporter, Attagene transcription factor profiling; actives raise or lower the signal
Procedure, shortened: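 Cells (HepG2) transfected with promoter-driven reporter constructs, treated 24 h. Total RNA reverse-transcribed, reporter cDNA PCR-amplified, FAM-labelled by primer extension, digested, resolved by capillary electrophoresis. Activity fitted both directions versus DMSO.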

[19] = ATG_BRE_CIS: Attagene CIS-FACTORIAL HepG2 Assay for human Bone Morphogenetic Protein (BMP) Response Element (BRE) (AID 2282933); conditions: HepG2 BMP response element reporter, Attagene transcription factor profiling; actives raise or lower the signal
Procedure, shortened: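 After a 24 h chemical treatment, transiently transfected HepG2 cells were lysed for RNA; reporter transcripts were quantified by fluorescent RT-PCR and capillary electrophoresis, normalised to DMSO.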

Measured: AC50

COc1cc(OC)nc(NC(=O)NS(=O)(=O)c2ncccc2OCC(F)(F)F)n1
inactive: [1] | [2] | [3] | [4] | [5] | [6] | [7] | [8] | [9] | [10] | [11] | [12] | [13] | [14] | [15] | [16] | [17] | [18] | [19]

CCN(CC)C(=O)C(C)Oc1cccc2ccccc12 (centres undefined)
active: [1] 77.6 µM | [12] 2.24 µM | [13] 1.2 µM | [16] 14.9 µM | [19] 14.4 µM
inactive: [2] | [3] | [4] | [5] | [7] | [8] | [9] | [10] | [11] | [14] | [15] | [17] | [18]

O=c1n(Cl)c(=O)n(Cl)c(=O)n1Cl
active: [16] 19.6 µM
inactive: [1] | [2] | [3] | [4] | [5] | [7] | [8] | [9] | [10] | [11] | [12] | [13] | [14] | [15] | [17] | [18] | [19]

CS(=O)(=O)c1cc(C(F)(F)F)ccc1C(=O)c1cnoc1C1CC1
active: [17] 78.7 µM
inactive: [1] | [2] | [3] | [4] | [5] | [6] | [7] | [8] | [9] | [10] | [11] | [12] | [13] | [14] | [15] | [16] | [18] | [19]
